In PubChem BioAssay (Tox21) one finds Potency data, which are given here for eight compounds.

Values joined by “and” are separate entries in the source; they are usually repeats but may differ in a detail not shown here. Equal entries are not always repeated. Results filed as inconclusive are left out. Active and inactive are the calls of the source. Unless noted, calls come from the whole dose curve.

A short description of assay [1]: Nuclear factor erythroid 2-related factor 2/antioxidant responsive element (Nrf2/ARE) small molecule agonists: qHTS cell viability counter screen in human keratinocytes (AID 1919968; active = well fitted curve in the direction sought with a large enough effect in the repeat runs; an effect the other way counts as inactive or inconclusive; note: nearly all actives have a fitted effect of over 55% in size; note: potency is the fitted concentration of half-maximal effect). Summed up: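 HaCaT ARE reporter line, 1,500 cells/well; 5 h settle, 37 C/5% CO2; cpd in DMSO pinned; 23 h exposure; CellTiter-Fluor, 1 h; fluorescence.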
In general terms: qHTS replaces the single test concentration by a dilution series.

A short description of assay [2]: Nuclear factor erythroid 2-related factor 2/antioxidant responsive element (Nrf2/ARE) small molecule agonists: luciferase reporter gene qHTS assay in human keratinocytes (AID 1919969). Note: nearly all actives have a fitted effect of over 35% in size. On the technique in general: Reporter assays use an easily measured gene product as a stand-in for the process of interest.
Assay [3] addresses Gonadotropin-releasing hormone receptor (Homo sapiens) (UniProt P30968). Kind of assay: Human gonadotropin-releasing hormone receptor (GnRHR) small molecule agonists, calcium flux assay in GnRHR-HEK293 cells (AID 1920063). Note: nearly all actives have a fitted effect of over 35% in size. In outline: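 GnRHR-HEK293, 1500 cells/well, 18 h 37 C/5% CO2; Ca dye 1 h 37 C; cpd pinned (DMSO), agonist mode; kinetic FL 480/540, 3 min, 1 s reads; 15 conc, n=3.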
A general note: Calcium flux is commonly read through the fluorescence of an indicator in the cells.

Assay [4] addresses KiSS-1 receptor (Homo sapiens) (UniProt Q969F8). Kind of assay: Human kisspeptin (KISS1R) small molecule agonists, calcium flux assay in KISS1R-HEK293 cells (AID 1920064; active = well fitted curve in the direction sought with a large enough effect in the repeat runs; an effect the other way counts as inactive or inconclusive). In outline:
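Stable human KISS1R HEK293 line; 18 h plating, 37 C/5% CO2; calcium dye 1 h 37 C; compound pin transfer; kinetic fluorescence Ex/Em 480/540, 3 min.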

Assay [5] can be described thus: G protein-coupled receptor (GPCR) small molecule agonists, calcium flux assay: HEK293 wild type cell line counter screen (AID 1920065). Summed up: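 Kinetic fluorescence at Ex/Em 480/540, recorded every second over 3 min, served as the read-out after compound addition. Each compound was tested at 15 concentrations in triplicate on cells pre-loaded with calcium dye for 1 h.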

The nature of assay [6]: p53 small molecule agonists, cell-based qHTS assay with human liver microsomes (AID 1963577). Summed up: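 Fluorescence of the beta-lactamase reporter in p53RE-bla cells, detected with LiveBLAzer substrate (2 h, room temperature, dark), served as the read-out after 16 h compound exposure at 37 C with human liver microsomes and NADPH, each 0.5 mg/mL final.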
Assay [7] can be described thus: p53 small molecule agonists, cell-based qHTS assay with rat liver microsomes (AID 1963578). Summed up: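 Cells carrying a p53 response element–beta-lactamase reporter were plated and rested 5 h, then dosed with compound in DMSO plus rat liver microsomes and NADPH, each at 0.5 mg/mL final. After 16 h at 37 C, LiveBLAzer substrate was added for 2 h.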
Assay [8] in a line: p53 small molecule agonists, cell-based qHTS assay with human liver microsomes: qHTS cell viability counter screen (AID 1963579). Note: nearly all actives have a fitted effect of over 45% in size. In outline:
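Cytotoxicity counter screen: p53RE-bla, 4,000 cells/well; 5 h settle, 37 C/5% CO2; cpd + HLM 0.5 mg/mL + NADPH 0.5 mg/mL (final); 16 h, 37 C; CellTiter-Glo, 30 min RT, luminescence.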

A short description of assay [9]: p53 small molecule agonists, cell-based qHTS assay with rat liver microsomes: qHTS cell viability counter screen (AID 1963580). Note: nearly all actives have a fitted effect of over 45% in size. Summed up:
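HCT-116 p53RE-bla, 4,000 cells/well, 5 h pre-incubation; cpd + rat liver microsomes 0.5 mg/mL + NADPH 0.5 mg/mL (final); 16 h, 37 C; CellTiter-Glo, 30 min RT; luminescence.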

A short description of assay [10]: p53 small molecule agonists, cell-based qHTS assay (AID 1963582; active = well fitted activation curve with a large enough effect in the signal ratio in the repeat runs, not every such curve was filed as active; the % refers to the signal ratio). Summed up:
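Reporter line: p53RE-bla. Pre-incubation 5 h, 37 C, 5% CO2; compound (DMSO, pin tool) 16 h, 37 C; B/G FRET substrate 2 h RT; fluorescence intensity read.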

The target of assay [11] is 5-hydroxytryptamine receptor 2A (Homo sapiens) (UniProt P28223). Kind of assay: 5-hydroxytryptamine receptor 2A (HTR2A) small molecule antagonists, cell-based qHTS assay (AID 1963586). Note: nearly all actives have a fitted effect of over 45% in size. Summed up:
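Antagonist-mode intracellular calcium assay: DOI (4 nM) added after 5 min compound pre-incubation at room temperature to dye-loaded HTR2A-CHO cells. Fluorescence followed for 3 min, sampled every second.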

For assay [12] the target is unchanged. The assay is described as follows: 5-hydroxytryptamine receptor 2A (HTR2A) small molecule agonists, cell-based qHTS assay (AID 1963587). Note: nearly all actives have a fitted effect of over 30% in size. Summed up: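 Kinetic calcium-flux fluorescence (2 min, 1 sec intervals) after compound addition in agonist mode. HTR2A-CHO cells were cultured 18 h, then dye-loaded 1 h at 37 C.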
For assay [13], the target named is Muscarinic acetylcholine receptor M1 (Homo sapiens) (UniProt P11229). Kind of assay: Cholinergic receptor muscarinic 1 (CHRM1) small molecule antagonists, cell-based qHTS assay (AID 1963588). Note: nearly all actives have a fitted effect of over 40% in size. In outline: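 CHRM1-CHO calcium-flux assay, antagonist mode. Cells were seeded 18 h, dye-loaded 1 h at 37 C and given compound for 5 min at RT, then acetylcholine was added at 50nM. FDSS fluorescence was read 3 min; 15 concentrations, three runs.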

The nature of assay [14]: cAMP Responsive Elements (CRE) small molecule agonists, cell-based qHTS assay (AID 1963590). Summed up: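 HEK 293T CRE-bla, 2,000 cells/well, 18 h preincubation 37 C/5% CO2; cpds (DMSO) pinned, 3 h; LiveBLAzer B/G FRET substrate, 2 h RT.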
A short description of assay [15]: cAMP Responsive Elements (CRE) small molecule antagonists, cell-based qHTS assay (AID 1963591; active = well fitted inhibition curve with a large enough effect in the signal ratio in the repeat runs, not every such curve was filed as active; the % refers to the signal ratio). Summed up: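 Beta-lactamase reporter read by FRET substrate (LiveBLAzer B/G) after 2 h at room temperature. CRE-bla HEK293T cells had received compound plus 0.25 uM (final) NKH477 for 3 h at 37 °C.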
The target of assay [16] is Beta-2 adrenergic receptor (Homo sapiens) (UniProt P07550). Kind of assay: Adrenergic beta2 receptor (ADRB2) small molecule antagonists, cell-based qHTS assay (AID 1963592). Note: series mostly up to about 92 µM; nearly all actives have a fitted effect of over 50% in size. Summed up:
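Cells (CHO, stable ADRB2 overexpression) incubated 18-20hr at 37C; compounds added from DMSO; agonist mix (1nM isoproterenol, 100uM IBMX, 25uM Ro-20-1724) added; 0.5hr RT; d2-cAMP and anti-cAMP-cryptate added; 1hr RT; 665/615 nm read.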

For assay [17] the target is unchanged. The assay is described as follows: Adrenergic beta2 receptor (ADRB2) small molecule agonists, cell-based qHTS assay (AID 1963593).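 Note: CHO cells stably overexpressing human ADRB2.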 Summed up:
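CHO cells stably over-expressing ADRB2 were plated overnight at 37C, then dosed with compounds plus a stimulation mix containing 100uM IBMX and 25uM Ro-20-1724 for 0.5hr at room temperature. cAMP was measured by HTRF competition, 1hr.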

Assay [18] addresses D(2) dopamine receptor (Homo sapiens) (UniProt P14416). The assay is described as follows: Dopamine D2 receptor (DRD2) small molecule agonists, cell-based qHTS assay (AID 1963594). Note: nearly all actives have a fitted effect of over 35% in size. Summed up:
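cAMP accumulation in DRD2-HEK293 cells measured by HTRF after 1 h detection; compounds added 10 min before NKH477 (200nM […]) forskolin-analogue stimulation, 30 min at room temperature, with Ro20-1724 present at 0.1 mM final.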

Assay [19] shares this target. The assay is described as follows: Dopamine D2 receptor (DRD2) small molecule antagonists, cell-based qHTS assay (AID 1963595; active = well fitted inhibition curve with a large enough effect in the signal ratio in the repeat runs, with a control signal flat; the % refers to the signal ratio). Summed up: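 Readout: HTRF cAMP, cAMP-d2 competing with cellular cAMP for anti-cAMP cryptate, read after 1 h. Cells: DRD2-HEK293. Conditions: 0.1 mM Ro20-1724, 12 nM quinpirole, 200 nM NKH477, 30 min RT.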
A short description of assay [20]: p53 small molecule agonists, cell-based qHTS assay: qHTS cell viability counter screen (AID 1963581). Note: nearly all actives have a fitted effect of over 45% in size. Summed up: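 HCT-116 p53RE-bla cells, 4,000/well, plated 5 h before compound pin transfer; 16 h at 37 C; bla substrate 2 h RT; then CellTiter-Glo, 30 min RT, luminescence.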

Sequence of KiSS-1 receptor (Homo sapiens) (Q969F8 whole entry, looked up): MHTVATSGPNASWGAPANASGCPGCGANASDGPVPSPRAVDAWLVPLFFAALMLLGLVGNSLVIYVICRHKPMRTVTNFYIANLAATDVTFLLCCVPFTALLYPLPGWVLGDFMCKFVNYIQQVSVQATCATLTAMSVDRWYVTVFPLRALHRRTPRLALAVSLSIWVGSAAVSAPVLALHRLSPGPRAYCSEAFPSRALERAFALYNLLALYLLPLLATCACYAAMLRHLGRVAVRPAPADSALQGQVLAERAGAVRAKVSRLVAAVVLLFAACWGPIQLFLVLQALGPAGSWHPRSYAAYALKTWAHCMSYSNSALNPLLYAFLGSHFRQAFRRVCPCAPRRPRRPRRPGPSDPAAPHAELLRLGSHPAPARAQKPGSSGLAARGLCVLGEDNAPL
Sequence of D(2) dopamine receptor (Homo sapiens) (P14416 whole entry, looked up): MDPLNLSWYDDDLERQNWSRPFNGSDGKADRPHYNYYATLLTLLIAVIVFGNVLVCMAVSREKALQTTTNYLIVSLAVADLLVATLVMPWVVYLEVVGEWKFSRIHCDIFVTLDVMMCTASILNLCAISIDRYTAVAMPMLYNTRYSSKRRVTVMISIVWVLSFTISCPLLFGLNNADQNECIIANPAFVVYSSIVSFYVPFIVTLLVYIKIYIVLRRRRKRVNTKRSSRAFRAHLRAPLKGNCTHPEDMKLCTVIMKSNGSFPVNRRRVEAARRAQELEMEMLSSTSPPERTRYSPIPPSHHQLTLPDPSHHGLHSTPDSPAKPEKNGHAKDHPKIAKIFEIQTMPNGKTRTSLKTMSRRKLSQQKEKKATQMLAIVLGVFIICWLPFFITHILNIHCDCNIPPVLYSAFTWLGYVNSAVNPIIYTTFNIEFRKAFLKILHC
Sequence of Gonadotropin-releasing hormone receptor (Homo sapiens) (P30968 whole entry, looked up): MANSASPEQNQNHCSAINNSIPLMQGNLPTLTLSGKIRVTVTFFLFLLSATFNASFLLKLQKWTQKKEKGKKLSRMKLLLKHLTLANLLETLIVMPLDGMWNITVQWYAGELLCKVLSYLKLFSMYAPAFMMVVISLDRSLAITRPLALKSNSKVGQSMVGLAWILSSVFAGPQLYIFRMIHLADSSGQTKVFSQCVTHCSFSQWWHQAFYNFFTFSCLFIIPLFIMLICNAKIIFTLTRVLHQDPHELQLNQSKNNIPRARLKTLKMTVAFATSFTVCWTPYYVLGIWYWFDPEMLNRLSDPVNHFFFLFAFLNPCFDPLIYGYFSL
Sequence of Beta-2 adrenergic receptor (Homo sapiens) (P07550 whole entry, looked up): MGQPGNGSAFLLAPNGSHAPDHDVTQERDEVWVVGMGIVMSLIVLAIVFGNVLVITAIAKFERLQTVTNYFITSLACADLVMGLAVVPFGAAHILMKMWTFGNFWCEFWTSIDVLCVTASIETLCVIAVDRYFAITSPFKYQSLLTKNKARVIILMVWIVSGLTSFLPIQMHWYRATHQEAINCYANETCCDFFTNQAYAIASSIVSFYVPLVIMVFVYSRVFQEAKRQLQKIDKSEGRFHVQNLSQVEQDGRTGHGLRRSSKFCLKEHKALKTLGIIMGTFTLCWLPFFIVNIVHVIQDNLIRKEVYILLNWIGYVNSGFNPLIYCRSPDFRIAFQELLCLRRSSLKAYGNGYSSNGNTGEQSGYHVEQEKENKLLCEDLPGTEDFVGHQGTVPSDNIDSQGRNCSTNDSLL
Sequence of 5-hydroxytryptamine receptor 2A (Homo sapiens) (P28223 whole entry, looked up): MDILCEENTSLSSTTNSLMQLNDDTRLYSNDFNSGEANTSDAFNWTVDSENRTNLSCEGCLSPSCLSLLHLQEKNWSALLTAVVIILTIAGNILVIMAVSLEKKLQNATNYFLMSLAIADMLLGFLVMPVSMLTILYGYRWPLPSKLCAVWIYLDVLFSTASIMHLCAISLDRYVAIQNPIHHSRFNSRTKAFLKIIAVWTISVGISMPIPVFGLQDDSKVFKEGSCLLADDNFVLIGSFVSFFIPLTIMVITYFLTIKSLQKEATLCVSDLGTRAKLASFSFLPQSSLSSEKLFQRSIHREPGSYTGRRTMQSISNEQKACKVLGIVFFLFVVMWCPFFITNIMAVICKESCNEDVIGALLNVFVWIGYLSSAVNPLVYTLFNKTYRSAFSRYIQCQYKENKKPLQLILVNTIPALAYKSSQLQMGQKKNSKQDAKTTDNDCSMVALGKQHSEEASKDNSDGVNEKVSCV
Sequence of Muscarinic acetylcholine receptor M1 (Homo sapiens) (P11229 whole entry, looked up): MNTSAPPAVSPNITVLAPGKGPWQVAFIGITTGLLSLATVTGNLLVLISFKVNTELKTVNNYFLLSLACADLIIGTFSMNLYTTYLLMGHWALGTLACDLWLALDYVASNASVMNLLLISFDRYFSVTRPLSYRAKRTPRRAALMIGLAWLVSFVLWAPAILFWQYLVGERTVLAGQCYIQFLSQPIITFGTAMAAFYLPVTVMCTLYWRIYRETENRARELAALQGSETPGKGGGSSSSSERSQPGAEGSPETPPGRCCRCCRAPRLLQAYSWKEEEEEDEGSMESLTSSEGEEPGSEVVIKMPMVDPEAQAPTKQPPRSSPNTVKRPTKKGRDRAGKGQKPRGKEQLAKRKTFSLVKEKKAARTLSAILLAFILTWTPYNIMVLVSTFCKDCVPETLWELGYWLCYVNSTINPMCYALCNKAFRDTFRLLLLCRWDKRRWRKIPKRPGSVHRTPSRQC

Take `CC(=O)c1nccs1`: the Potency entry in [1], in assay [2], in assay [3], in assay [4], in assay [5] and in assay [6] was “inactive” throughout. In addition, the Potency result in assay [7], in assay [8], in [9], in assay [10], in assay [11] and in [12] was “inactive” each time. Moreover, the Potency entry in assay [13], in assay [14], in assay [15], in assay [16], in [17] and in assay [18] was “inactive” in each case. Also, the Potency entry in [19] was “inactive”.
`NC(=O)c1ncn([C@@H]2O[C@H](CO)[C@@H](O)[C@H]2O)n1`: the Potency result in assay [1], in assay [2], in assay [3], in [4], in [5] and in assay [6] was “inactive” each time. Also, the Potency entry in assay [7], in assay [8], in assay [9], in assay [20], in [14] and in assay [15] was “inactive” in each case. Besides, the Potency result in assay [16], in assay [17], in assay [18] and in assay [19] was “inactive” in each case.
Take `Cc1ccc(C)c(O)c1C`: the Potency result in assay [1], in [2], in [3], in assay [4], in [5] and in assay [6] was “inactive” each time. In addition, the Potency entry in assay [7], in [8], in assay [20], in [10], in [11] and in assay [12] was “inactive” throughout. The Potency entry in [13], in assay [14], in [15], in assay [16], in [17] and in assay [18] was “inactive” throughout. For the same compound, the Potency entry in assay [19] was “inactive”.
In the case of `C=C(C)C(=O)OCC(CC)(COC(=O)C(=C)C)COC(=O)C(=C)C`, the Potency result in assay [1], in [2], in assay [3], in [4], in assay [5] and in [6] was “inactive” in each case. The Potency result in assay [7], in assay [8], in assay [9], in assay [10], in [11] and in [12] was “inactive” in each case. Besides, the Potency entry in [16], in [18] and in assay [19] was “inactive” in each case.
Take `CC#C[C@]1(O)CC[C@H]2[C@@H]3CCC4=CC(=O)CCC4=C3[C@@H](c3ccc(N(C)C)cc3)C[C@@]21C`: the Potency result in [1], in assay [2], in assay [3], in [4], in assay [5] and in [6] was “inactive” in each case. Besides, the Potency result in [7], in assay [8], in assay [9], in assay [20], in [16] and in [18] was “inactive” each time. For the same compound, the Potency entry in assay [19] is “inactive”.
As for `CCCCCCCCC/C=C/CC1CC(=O)OC1=O` (stereo unspecified), the Potency result in assay [1], in [2], in assay [3], in assay [4], in [5] and in assay [6] was “inactive” each time. Also, the Potency entry in [7], in assay [8], in assay [9], in assay [20], in assay [12] and in [13] was “inactive” each time. The Potency entry in [14], in [15], in assay [16], in [17], in assay [18] and in [19] was “inactive” throughout.
For the compound `CCCCCCCCCCC=CC1CC(=O)OC1=O` (stereo unspecified), the Potency entry in assay [1], in assay [2], in assay [3], in assay [4], in assay [5] and in assay [6] was “inactive” in each case. Further, the Potency result in assay [7], in [8], in assay [9], in assay [20], in [11] and in [12] was “inactive” in each case. In addition, the Potency entry in [13], in [14], in assay [15], in [16], in [18] and in assay [19] was “inactive” throughout.
In the case of `O=C(O)c1[nH]n(-c2ccc(S(=O)(=O)O)cc2)c(=O)c1N=Nc1ccc(S(=O)(=O)O)cc1`, in assay [1], the Potency is 24.4 µM (active) and 45.4 µM (active). Besides, the Potency result in assay [2], in [3], in [4], in assay [5], in [6] and in assay [7] was “inactive” throughout. Moreover, the Potency entry in [8], in assay [20], in assay [10], in [11], in [12] and in [13] was “inactive” each time. In addition, the Potency entry in assay [14], in [15], in assay [16], in [17] and in assay [18] was “inactive” in each case.
